SMILES strings stand for the structures.

The record followed here is PubChem BioAssay (NCATS).

The experiment is described as follows: qHTS profiling of the MIPE4 collection as inhibitors of Plasmodium falciparum (DD2) proliferation (Rep 2) (AID 743346). As to conditions: P. falciparum Dd2 in erythrocytes, SYBR Green DNA, 72 h; at 28.5 µM. An excerpt: Plasmodium falciparum is a virulent malarial parasite that kills 1-2 million people worldwide each year. Transmitted by mosquitoes, the sporozoite form of the parasite enters the blood stream to infect hepatocytes, where they become merozoites that infect red blood cells (erythrocytes). Within erythrocytes, merozoites begin a […] cycle of growth and division, after which the parasite is released to infect new red blood cells. Gametocytes, which form within erythrocytes as well, circulate in the bloodstream and are ingested by the mosquito, thereby completing the life cycle. To profile malarial isolates for differential chemical responses and to identify inhibitors of malarial growth, an assay that measures P. falciparum growth and replication within erythrocytes was employed. This assay uses a DNA binding fluorescent dye (SYBR Green) to detect parasite DNA following cell lysis. Because mature erythrocytes lack DNA, only Plasmodium-derived DNA is detected.
The SYBR Green viability assay was adapted from a method described previously (Plouffe et al., 2008). For screening 3 ul culture medium was dispensed into 1536 well black clear bottom plates (Aurora Biotechnologies) using a Multidrop Combi (Thermo Fisher Scientific Inc.), 23 nL compounds in DMSO were added by a pin tool (Kalypsys), and 5 ul of erythrocytes infected with P. falciparum (0.3% parasitemia, 2.5% hematocrit final concentration) were added. The plates were incubated at 37 C in a humidified incubator in 5% CO2 for 72 h, and 2 ul lysis buffer (20 mM Tris HCl, 10 mM EDTA, 0.16% saponin, 1.6% triton X, 10X SYBR Green I supplied as 10,000X […] by Invitrogen) was added to each well. The plates were mixed for 25 sec with gentle shaking and incubated overnight at room temperature in the dark. The following morning, fluorescence intensity at 485(14) nm excitation and 535(25) nm emission wavelengths was measured on an EnVision (Perkin Elmer) plate reader. Plate reads were normalized relative to the control inhibitor (0.29 uM artemisinin) and vehicle (DMSO) wells present on each plate and then corrected by an algorithm using vehicle-only control plates at the beginning and end of the compound plate stack.
A general note: qHTS replaces the single test concentration by a dilution series.
Regarding `NC(N)=NC(=O)c1nc(Cl)c(N)nc1N`, the parasite growth, % of control (lower = inhibition) was found to be 111%.
For `C=CCc1cc(OC)c(O)c(C(=O)NCCO)c1` the value was 125%; for `CN(C)[C@@H](CCOc1cccc2ccccc12)c1ccccc1`, 31.8%.
The same measure for `C[C@@H]1C[C@@H]([C@H](O)CC2CC(=O)NC(=O)C2)C(=O)[C@@H](C)C1`: 6.94%; for `COc1ccc(C(=O)N2CCCC2=O)cc1`: 128%; for `CCOC(=O)Nc1ccc(NCc2ccc(F)cc2)nc1N`: 84.5%.
For `CCCS(=O)c1ccc2nc(NC(=O)OC)[nH]c2c1` (stereo not given) the value was 101%.
For the compound `COC(=O)C1=CCCN(C)C1`, the parasite growth, % of control (lower = inhibition) amounted to 47.2%.
The same measure for `O=C(O)c1nn(Cc2ccc(Cl)cc2Cl)c2ccccc12`: 101%.
The same measure for `NC(=O)Cc1cccc(C(=O)c2ccccc2)c1N`: 114%.
